Records with an inconclusive call do not appear. Activity calls are given as the source filed them. The call rests on the fitted dose curve; in most records, active means well fitted curve in the direction sought with a large enough effect in the repeat runs; inconclusive means weak or mixed curves; inactive means no such curve, though single readings can be large; an effect the other way counts as inactive or inconclusive.
Key:
[1] = qHTS RealTime-Glo MT Cell Viability Assay in HepG2 cells - 24 hour (AID 1224867); further: nearly all actives have a fitted effect of over 50% in size
Outline: (§1)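 Real-time, nonlytic viability: 600 HepG2 cells/well mixed with NanoLuc enzyme plus prosubstrate; 5 h settle, compound (DMSO) added by pintool; luminescence monitored over 40 h at 37 C.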

[2] = qHTS RealTime-Glo MT Cell Viability Assay in HEK293 cells - 32 hour (AID 1224868); further: top concentration of the series differs between compounds; nearly all actives have a fitted effect of over 50% in size
Outline: (§2)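 Cells + reagent dispensed (600 cells/well, HEK293) → 5 h at 37 C/5% CO2 → 23 nL compound in DMSO pinned → 40 h at 37 C → luminescence read at 0, 8, 16, 24, 32, 40 h.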

[3] = A CellTox Green Cytotoxicity Assay to monitor cytotoxicity in HEK293 cells - 0 hour (AID 1224869); further: nearly all actives have a fitted effect of over 50% in size
Outline: (§3)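 Cytotoxicity was tracked continuously in HEK293 cells by a DNA-binding dye excluded from viable cells. Compounds were transferred in DMSO 5 h after seeding; fluorescence was recorded at intervals up to 40 h.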

[4] = qHTS RealTime-Glo MT Cell Viability Assay in HepG2 cells - 40 hour (AID 1224870); further: nearly all actives have a fitted effect of over 50% in size
Outline: (§4)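 Real-time viability: cells seeded at 600 per well together with NanoLuc and cell-permeant prosubstrate, compounds added after 5 h incubation. Luminescence tracked at 0, 8, 16, 24, 32 and 40 h of exposure.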

[5] = A CellTox Green Cytotoxicity Assay to monitor cytotoxicity in HEK293 cells - 40 hour (AID 1224871); further: nearly all actives have a fitted effect of over 45% in size
Outline: as §3

[6] = qHTS RealTime-Glo MT Cell Viability Assay in HEK293 cells - 16 hour (AID 1224872)
Outline: as §2

[7] = qHTS RealTime-Glo MT Cell Viability Assay in HepG2 cells - 8 hour (AID 1224873); further: nearly all actives have a fitted effect of over 55% in size
Outline: as §4

[8] = qHTS RealTime-Glo MT Cell Viability Assay in HEK293 cells - 40 hour (AID 1224874); settings: RealTime-Glo luminescence, stronger effect = lower value; further: nearly all actives have a fitted effect of over 50% in size
Outline: (§5)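 Nonlytic bioluminescent viability monitoring. HEK293 at 600 cells/well with reagent; 5 h settle; compound transfer by pintool; plates held at 37 C and read at set time points.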

[9] = A CellTox Green Cytotoxicity Assay to monitor cytotoxicity in HEK293 cells - 24 hour (AID 1224875); further: series mostly up to about 77 µM; nearly all actives have a fitted effect of over 45% in size
Outline: as §3

[10] = A CellTox Green Cytotoxicity Assay to monitor cytotoxicity in HepG2 cells - 16 hour (AID 1224876); further: nearly all actives have a fitted effect of over 45% in size
Outline: (§6)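 Real-time, homogeneous cytotoxicity readout: dead-cell DNA staining by CellTox Green in HepG2 monolayers, fluorescence measured at timed intervals up to 40 h of continuous compound exposure.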

[11] = qHTS RealTime-Glo MT Cell Viability Assay in HepG2 cells - 32 hour (AID 1224877); further: nearly all actives have a fitted effect of over 55% in size
Outline: as §1

[12] = A CellTox Green Cytotoxicity Assay to monitor cytotoxicity in HepG2 cells - 40 hour (AID 1224879); further: nearly all actives have a fitted effect of over 40% in size
Outline: as §6

[13] = A CellTox Green Cytotoxicity Assay to monitor cytotoxicity in HEK293 cells - 32 hour (AID 1224881); further: nearly all actives have a fitted effect of over 40% in size
Outline: as §3

[14] = A CellTox Green Cytotoxicity Assay to monitor cytotoxicity in HepG2 cells - 0 hour (AID 1224882); further: nearly all actives have a fitted effect of over 35% in size
Outline: as §6

[15] = A CellTox Green Cytotoxicity Assay to monitor cytotoxicity in HepG2 cells - 32 hour (AID 1224883); further: nearly all actives have a fitted effect of over 50% in size
Outline: as §6

[16] = A CellTox Green Cytotoxicity Assay to monitor cytotoxicity in HEK293 cells - 8 hour (AID 1224884); further: nearly all actives have a fitted effect of over 35% in size
Outline: as §3

[17] = qHTS RealTime-Glo MT Cell Viability Assay in HepG2 cells - 16 hour (AID 1224885); further: nearly all actives have a fitted effect of over 50% in size
Outline: as §1

[18] = qHTS RealTime-Glo MT Cell Viability Assay in HEK293 cells - 24 hour (AID 1224886)
Outline: as §2

[19] = qHTS RealTime-Glo MT Cell Viability Assay in HEK293 cells - 0 hour (AID 1224880); further: top concentration of the series differs between compounds; nearly all actives have a fitted effect of over 45% in size
Outline: as §5

[20] = A CellTox Green Cytotoxicity Assay to monitor cytotoxicity in HepG2 cells - 24 hour (AID 1224878); further: nearly all actives have a fitted effect of over 45% in size
Outline: as §6
On the % scale 0 is the no-effect control and ±100 the full control effect.

NCC1CCC(C(=O)Oc2ccc(CCC(=O)O)cc2)CC1 (stereo unspecified)
inactive: outcome [1] | outcome [2] | outcome [3] | outcome [4] | Potency [5] | outcome [6] | outcome [7] | max response [8] 8.81% | Potency [9] | Potency [10] | outcome [11] | Potency [12] | Potency [13] | Potency [14] | Potency [15] | Potency [16] | outcome [17] | outcome [18]

CNC(C)=O
inactive: outcome [1] | outcome [2] | outcome [3] | outcome [4] | Potency [5] | outcome [6] | outcome [7] | max response [8] -0.0492% | Potency [9] | Potency [10] | Potency [12] | Potency [19] | Potency [13] | Potency [14] | Potency [16] | outcome [17] | outcome [18]

COC(=O)C(c1ccccc1Cl)N1CCc2sccc2C1 (stereo unspecified)
inactive: outcome [1] | outcome [2] | outcome [3] | outcome [4] | Potency [5] | outcome [6] | outcome [7] | max response [8] -3.35% | Potency [9] | Potency [10] | Potency [20] | Potency [12] | Potency [19] | Potency [13] | Potency [14] | Potency [15] | outcome [17] | outcome [18]

Cc1cc(C)c(C)c(C)c1
inactive: outcome [1] | outcome [2] | outcome [3] | outcome [4] | Potency [5] | outcome [6] | outcome [7] | max response [8] -10% | Potency [9] | outcome [11] | Potency [20] | Potency [12] | Potency [19] | Potency [13] | Potency [14] | Potency [15] | Potency [16] | outcome [17]

CCCCCCC(O)CO (stereo unspecified)
inactive: outcome [1] | outcome [2] | outcome [3] | outcome [4] | Potency [5] | outcome [6] | outcome [7] | max response [8] 1.68% | Potency [9] | Potency [10] | Potency [20] | Potency [12] | Potency [19] | Potency [14] | Potency [15] | outcome [17] | outcome [18]

CC(C)C(C)C
inactive: outcome [1] | outcome [2] | outcome [3] | outcome [4] | Potency [5] | outcome [6] | outcome [7] | max response [8] 5.69% | Potency [9] | Potency [10] | Potency [20] | Potency [12] | Potency [19] | Potency [14] | Potency [15] | outcome [17]

Cc1ccc2cccnc2c1
inactive: outcome [1] | outcome [2] | outcome [3] | outcome [4] | Potency [5] | outcome [6] | outcome [7] | max response [8] 20.7% | Potency [9] | Potency [10] | Potency [12] | Potency [19] | Potency [13] | Potency [14] | Potency [15] | Potency [16] | outcome [17] | outcome [18]

COCCCOc1cc(C[C@@H](C[C@H](N)[C@@H](O)C[C@H](C(=O)NCC(C)(C)C(N)=O)C(C)C)C(C)C)ccc1OC
inactive: outcome [1] | outcome [2] | outcome [3] | outcome [4] | Potency [5] | outcome [6] | outcome [7] | max response [8] 2.37% | Potency [9] | Potency [10] | Potency [20] | Potency [12] | Potency [13] | Potency [15] | Potency [16] | outcome [17] | outcome [18]

CCCCCCCCCCCCCCCC/C=C/C1CC(=O)OC1=O (stereo unspecified)
inactive: outcome [1] | outcome [2] | outcome [3] | outcome [4] | Potency [5] | outcome [6] | outcome [7] | max response [8] -0.0124% | Potency [9] | Potency [10] | Potency [20] | Potency [12] | Potency [19] | Potency [13] | Potency [14] | Potency [16] | outcome [17] | outcome [18]

COC(=O)c1ccccc1Cl
inactive: outcome [1] | outcome [2] | outcome [3] | outcome [4] | Potency [5] | outcome [6] | outcome [7] | max response [8] 2.48% | Potency [9] | Potency [10] | Potency [20] | Potency [12] | Potency [13] | Potency [14] | Potency [15] | Potency [16] | outcome [17] | outcome [18]

C/C=C(\C)C(=O)OC/C=C(\C)CCC=C(C)C
inactive: outcome [1] | outcome [2] | outcome [3] | outcome [4] | Potency [5] | outcome [6] | outcome [7] | max response [8] 7.26% | Potency [9] | Potency [10] | outcome [11] | Potency [12] | Potency [19] | Potency [13] | Potency [14] | Potency [16] | outcome [17] | outcome [18]

C[C@@H]1NC(=O)[C@@H](N)CNC(=O)[C@H](C2CCNC(N)=N2)NC(=O)/C(=C/NC(N)=O)NC(=O)[C@H](CNC(=O)C[C@@H](N)CCCN)NC1=O (stereo partly specified)
inactive: activity change, negative = cytotoxicity [1] 4.49% [at 0.29 µM] | activity change, negative = cytotoxic [2] 0.857% [at 0.29 µM] | cytotoxicity [3] 0.414% [at 0.29 µM] | activity change, negative = cytotoxic [4] 3.51% [at 0.29 µM] | cytotoxicity increase [5] 21.6% [at 0.29 µM] | activity change, negative = cytotoxicity [6] 0.93% [at 0.29 µM] | viability change, negative = cytotoxic [7] 3.98% [at 0.29 µM] | max response [8] 0.0952% | activity change [9] 19.3% [at 0.29 µM, stronger effect = higher value] | activity change, negative = cytotoxic [11] 3.72% [at 0.29 µM] | cytotoxicity [20] -1.91% [at 0.29 µM] | cytotoxicity increase [12] -3.78% [at 0.29 µM] | activity change, negative = cytotoxicity [19] -3.01% [at 0.29 µM] | cytotoxicity increase [13] 19.4% [at 0.29 µM] | cytotoxicity [14] -4.92% [at 0.29 µM] | cytotoxicity increase [15] -3.17% [at 0.29 µM] | cytotoxicity increase [16] 6.36% [at 0.29 µM] | activity change, negative = cytotoxic [17] 5.82% [at 0.29 µM]

N#CC1(N)CCCCC1
inactive: outcome [1] | outcome [2] | outcome [3] | outcome [4] | Potency [5] | outcome [6] | outcome [7] | max response [8] 6.54% | Potency [9] | Potency [10] | Potency [20] | Potency [12] | Potency [19] | Potency [13] | Potency [14] | Potency [15] | outcome [17] | outcome [18]

Nc1cc(S(=O)(=O)O)ccc1O
inactive: outcome [1] | outcome [2] | outcome [3] | outcome [4] | Potency [5] | outcome [6] | outcome [7] | max response [8] 14.9% | Potency [9] | Potency [10] | Potency [12] | Potency [19] | Potency [13] | Potency [15] | Potency [16] | outcome [17] | outcome [18]
